About 65 (0.03%) of roughly 200,000 compounds were called active. Many of the other results were omitted from the sample, so actives are more common in it than they were. Unmarked numbers belong to inactive results.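 Rule for the calls: active = activation of at least 50% relative to the plate's high and low controls in the primary single-dose screen; inactive = activation below 50%.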
Test: compounds producing H2O2 with reducing agent – biochemical, NIH compound library profiling, artefact control for MLSCN library redox annotation, primary screen (AID 878);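 note: compound incubated with DTT at 0.8 mM final as the reducing agent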
Conditions: DTT-dependent redox cycling H2O2, phenol red/HRP absorbance; at 10 µM; active compounds read high; 100% = 100 µM peroxide control, 0% = buffer

In order of falling activation:
1. Cc1ccc2nc(-c3ccccn3)cc(C(=O)Nc3ccc4c(c3)OCO4)c2c1  4.14%
2. Nc1c(-c2ccc(F)cc2)cnc2ncnn12  1.8%
3. CC(C)c1nccn1S(=O)(=O)c1cc([N+](=O)[O-])ccc1Cl  1.71%
4. COc1ccc(C2NC(=S)NC3=C2CCc2ccccc23)cc1OC (stereo not given)  0.96%
5. COc1ccc(NC(=O)c2ccccc2[N+](=O)[O-])cc1OC  0.48%
6. CSCCNCc1cn(-c2ccc(F)cc2F)nc1-c1ccccc1C  0.48%
7. O=C(C1CCN(S(=O)(=O)c2ccc(Br)s2)CC1)N1CCN(C2CCCCC2)CC1  0.46%
8. O=C(CP(=O)(c1ccccc1)c1ccccc1)N1CCOCC1  0.42%
9. Cc1cccc(-n2c(Cc3cc(=O)[nH]c(=O)[nH]3)nnc2SCC(=O)Nc2cccc(C(F)(F)F)c2)c1  0.37%
10. O=C(CN(C(=O)c1csnn1)c1cccc(F)c1)NCc1ccc(F)cc1  0.3%
11. CC(C)Oc1ccc(/C=C(\NC(=O)/C=C/c2ccco2)C(=O)NCCc2nc3ccccc3[nH]2)cc1  0.27%
12. COc1ccc(OCC(=O)Nc2cc(C)c(Cl)cc2OC)c([N+](=O)[O-])c1  0.12%
13. CN(C)/C=C/C(=O)c1cnc2sccn2c1=O  0.12%
14. CCc1nc2ccccc2c(C(=O)OC2CCCCC2=O)c1C (stereo not given)  0.11%
15. COC(=O)Cc1ccc(OCC(=O)Nc2ccc(OC(F)(F)F)cc2)cc1  0.09%
16. Cc1ccc(OCC(=O)NNC(=S)NCc2ccccc2)cc1  0.08%
17. Cc1cccc(NC(=S)N(CCN(C)C)C(C)c2ccco2)c1 (stereo not given)  0.05%
18. CCCn1nc(Oc2nc(NC(C)C)nc(N(C)C)n2)ccc1=O  0.03%
19. CCCn1c(N)c(C(=O)CSc2nc3ccccc3c(=O)n2-c2ccc(OC)cc2)c(=O)[nH]c1=O  0.00314%
20. COc1ccccc1N1CCN(CC(=O)NCCc2ccc(S(N)(=O)=O)cc2)CC1  0.00253%
21. CC1=NNC(=O)C1CCC(=O)N/N=C\c1ccc(Cl)c(Cl)c1 (stereo not given)  -0.00164%
22. O=C(CSc1nnc(-c2ccncc2)o1)NCc1ccc(Cl)cc1  -0.01%
23. CC(=O)C1=C(C)NC2=C(C(=O)CC(C)(C)C2)C1C (stereo not given)  -0.01%
24. CN(C)c1ccc(/C=N/NC(=O)c2ccc(Cn3cc(Br)cn3)o2)cc1  -0.04%
25. O=c1cc(-c2ccccc2)[nH]c2cc(F)ccc12  -0.1%
26. COc1ccccc1CC(NC(C)=O)C(=O)NC1CCN(C(=O)Nc2ccccc2Cl)CC1 (stereo not given)  -0.13%
27. Cc1ccccc1-n1nc(SCC(=O)O)sc1=S  -0.13%
28. CN(C)Cc1ccc(F)cc1Sc1cc(Cl)ccc1Cl  -0.14%
29. O=C(NN1C(=O)C2C3C=CC(O3)C2C1=O)c1ccccc1 (stereo not given)  -0.16%
30. CN(C)C(=O)c1ccc2c(c1)C1C3CCC(C3)C1C(c1ccccc1)N2 (stereo not given)  -0.17%
31. CCOc1cc(CNn2c(C)nnc2SCC(=O)NC(C)(C)C)ccc1OCC(=O)NC(C)(C)C  -0.27%
32. C=C(C)CNC(=S)N/N=C/c1ccccc1OCC(=O)O  -0.31%
33. COC(=O)c1nc(NC(=O)c2ccc(C(C)(C)C)cc2)n[nH]1  -0.33%
34. O=C(CN1CCN(C/C=C/c2ccccc2)CC1)Nc1ccc(F)cc1F  -0.37%
35. N=c1n(CCc2ccccc2)c2ccccc2n1Cc1ccccc1F  -0.46%
36. CCC(C)(C)NC(=O)c1cc([N+](=O)[O-])ccc1N1CCCCC1  -0.54%
37. CN1C(=O)/C(=C/c2ccco2)SC1=Nc1cccc(C(=O)O)c1  -0.55%
38. O=C1/C(=C\c2ccccc2Cl)SC(=S)N1CCC(=O)N1CCCc2ccccc21  -0.64%
39. CCOC(=O)C1(Cc2cccc(OC)c2)CCN(C(C)COC)CC1 (stereo not given)  -0.66%
40. COc1cc2c3c(c1)/C(=C1/SC(=S)NC1=O)C(=O)N3C(C)(C)C=C2C  -0.69%
41. CC(C)(C)CN1CCNC(=O)C1CC(=O)NC1Cc2ccccc2C1 (stereo not given)  -0.72%
42. O=C(NN1C(=O)C2C3C=CC(C3)C2C1=O)c1ccco1 (stereo not given)  -0.88%
43. CCn1c(SCC(=O)N(C)C2CCS(=O)(=O)C2)nnc1-c1cccs1 (stereo not given)  -1.15%
44. COCC(C)NC(=O)CSc1nc2nn(-c3ccccc3)c(=O)c-2c2n1CCCCC2 (stereo not given)  -1.27%
45. O=C(Nc1ccc(Br)cn1)c1ccc([N+](=O)[O-])o1  -1.5%
46. CC(C)(C)[C@H]1C=C(C(=O)NCc2ccccc2)O[C@@H](OCc2ccc(CO)cc2)C1  -1.79%
47. Cc1cc(C)c(C#N)c(N2CCC(C(N)=O)CC2)n1  -1.8%
48. COc1ccc(OC)c(-c2csc(NC(=O)C3=NNC(=O)CC3)n2)c1  -1.87%
49. CC1CCN(S(=O)(=O)c2ccc3ncn(CC(=O)N(C)C4CCCCC4)c(=O)c3c2)CC1  -2.09%
50. CC(=O)Nc1ccccc1C(=O)C(=O)Nc1ccc(F)cc1  -3.37%
